The campaign covered roughly 52,000 sequences. About 210 (0.4%) were called active.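 The calls were made as follows: active = gene whose silencing raises cell survival under the drug, median off-target-corrected z-score across its silencing RNAs 2 or more; inactive = the rest.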 The entries come from a sample that favours actives as a whole.
test: Resistance to Poly (ADP-Ribose) Polymerase inhibitor: Gene Identification via Genome-wide siRNA Screen; conditions: mouse BRCA2 R2336H ES cells, olaparib, CellTiter-Glo viability; active compounds read high
Procedure, shortened: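 Mouse BRCA2 R2336H ES cells were reverse-transfected with siRNA (20 nM final), treated at 48 h with 500 nM olaparib, and read by CellTiter-Glo after 72 h. Scores: MAD-based z per siRNA, median per gene, seed off-target correction.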

Sequence	z-score
GGAGCAGUAUAUCCUACAUTT against Olfr510	0.104 (active)
CGAACCUACAGAGCUCAUGTT against Rpl17	-2.32 (inactive)
CCUUCUGGCCCAGACGAUUTT against Pxmp2	-0.173 (inactive)
CCGGGUCAGGACAAUUCAUTT against Hsd17b1	1.29 (active)
CCAGCAUAUCUACUGUUCUTT against V1rf2	-0.647 (inactive)
CCCAGCUAUGCGAUCUUAATT against 1300003B13Rik	-1.51 (inactive)
GGACUUCAUCAAAGUCUUATT against Cyp11a1	-1.45 (inactive)
GCCUAGACCAGAGAAAGGUTT against AW555464	0.139 (inactive)
GGGCACAACUUCAACAGCUTT against Cklfsf8	1.53 (inactive)
CCGUGCCAAUAGUUCUGCUTT against Dpp4	0.286 (inactive)
CCGAAUGGAAUACCAAAUUTT against Cst8	-0.186 (inactive)
GGACAAAGGUGUCAACUCCTT against Crmp1	-0.491 (inactive)
GCAAUGUCGCCAAACGUAATT against Zfpn1a1	-0.213 (inactive)
GCUUCUAAGCCGAAGGCCATT against Hist1h1d	0.442 (inactive)
GCUCGUCUAUGCUAUUUCUTT against Fath	0.81 (active)
GCAUCAAAAUCGGUUUCUGTT against 4930526D03Rik	-0.28 (inactive)
GCCGACUGGUUAAAUACAUTT against Nme3	-0.45 (inactive)
GGAAUUUUUGGACAAAGUATT against Grid2	-3.07 (active)
GGGUUUCUGUUUGAUUCCATT against Gria1	1.91 (active)
CCAAGUUCACAAUUGUUCUTT against Gm457	-0.19 (inactive)
CCCACCUAGGUUCAUCCCATT against Fath	2.93 (active)
GGUUUCCAUGGUAACGUGGTT against Tns	1.17 (inactive)
GGAUUUUUCUUUUGAGCGATT against Figf	-0.866 (inactive)
GGGAACAGCAUCUCUGUCATT against E130115E03Rik	-0.944 (inactive)
GGAAAAGACGGGAGAUUUGTT against Mbldc1	0.0178 (inactive)
GGCAAAAGUGGUUAUUGAATT against Itga6	3.02 (active)
CCCUUGGAGGAAGCUAACUTT against Pde2a	1.27 (active)

Sequence	z-score
GGAGAUUGAUGAGCAUGCCTT against Rab40b	0.456 (inactive)
GGAUUACGGUCACUGCCAUTT against Gabrr2	1.39 (inactive)
CCCUCGAUCCUUUUCACCUTT against Gja4	1.09 (inactive)
GGAUGUCCCACUGCUUUACTT against 5730466C23Rik	-0.562 (inactive)
GGGUACAAUAUCCUUAAGUTT against D430033A06Rik	-0.51 (inactive)
GGACGUGACAGACAUUAUUTT against Htr5b	-0.897 (inactive)
GGACCCAUGAGGUUAACUUTT against D15Ertd781e	-1.18 (inactive)
GGCUUAUUUUUCUUCAGUUTT against Ext1	-0.0515 (inactive)
GCCAGCAACAGGAUGAUAUTT against Prkwnk1	-1.02 (inactive)
CCUUGUAUCCUUAAUCCUCTT against Ppt1	0.555 (inactive)
GCUCUACUGCUUCCUUGUUTT against Olfr973	-2.32 (inactive)
GGUGCCUGACCAAAAAGGATT against A830094I09Rik	2.67 (active)
GCUACAAGCGAUAUAUUCCTT against Jak1	2.92 (active)
GCCAUUUACAUUCCCAGGGTT against Gm741	0.238 (inactive)
GACUCCCACUUACACUCUCTT against Olfr1312	-1.08 (inactive)
CGCAGAAGCUAAUAAACAGTT against Psmb6	-1.52 (inactive)
GGACAUAAAAAUACGCCAGTT against Hsf1	3.22 (inactive)
GGAGCUAAGACAGUUUGGATT against BC022133	-1.16 (inactive)
CCUUGAUGACGAAAACAUATT against Plekha2	0.756 (inactive)
GGAAGAGAAAGACCUGAGATT against Glra1	-0.8 (inactive)
GGUUUUGGCUCGAAGGAAATT against Tead2	-1 (inactive)
GGAUGUUAUAAGAUUGCGUTT against Rnf170	-0.646 (inactive)
GCUUAAGGACGCAUUGAAATT against Pthlh	-0.0187 (inactive)
GGUCACUGUUUCCCUAGACTT against Prss33	-0.494 (active)
GGAUAAUGGUAUCUACUUCTT against Cd79b	-0.408 (inactive)
GGUGAUAGUCCACGAGGUUTT against Mbc2	-1.31 (inactive)
GGUUUUUUACACAACAUGCTT against 1110067D22Rik	0.0564 (inactive)

Sequence	z-score
CCACCAUCAAAUAUAACUATT against 9930021J03Rik	0.126 (inactive)
CCGUCACUAUACCCAAGUUTT against Olfr802	-3.11 (inactive)
CCAAAACAACCACAAGUAGTT against A930006D11	-2.39 (inactive)
GGAGUUUGCCACAAUUGUUTT against 2810408E11Rik	-1.26 (inactive)
GCACGUAGUAAGAUGUUACTT against Rqcd1	2.53 (active)
GCAUUCAUGAAAGUGUUAGTT against Olfr164	1.23 (inactive)
GCAACAUGGCCCUUACCAUTT against Plcb2	-0.797 (inactive)
GGUGCAGCCACGAAAACAUTT against Lmln	1.57 (inactive)
GGGCUAAAGUUGAUAAUAATT against Psmc3	-3.32 (inactive)
GGAACUGAUGAAUAUUUCATT against Chrnb1	0.177 (active)
GCGUGCAGCCCUCAAUGAATT against Ppp2r5b	1.44 (active)
GGUUGAACCCACUCUGCAATT against Olfr1113	-2.16 (inactive)
GGGUAGACAGAAAGCCUUUTT against Olfr111	-0.573 (inactive)
CCCUUGAAGAUCACUUAGCTT against Apln	0.228 (inactive)
GGCUGUCUUGAUUUUGAUUTT against C3ar1	-0.0188 (inactive)
GCAAAACCUACUGCGUGGATT against 2410195B05Rik	0.682 (inactive)
GUAUCAUACAAUGAUGUCCTT against Olfr176	0.628 (inactive)
GGAGCAACAGCCAAAUACCTT against 1700001F22Rik	0.124 (inactive)
GGCUUGGAAGGAUUAGAAGTT against 4930418G15Rik	-0.344 (inactive)
GGUGUCCUUUCAAGUUGAUTT against C530005A01Rik	-0.63 (inactive)
GCCUCUUUGAUAGCAAAAGTT against Cct6a	0.0125 (inactive)
CCUUGAAAUACUGAGUGACTT against AU067695	1.17 (inactive)
GGUCUAUGUACUCGCCAAATT against Ptpns1	-0.633 (inactive)
GCAUUUUGACCCAAGUGUUTT against Foxq1	0.0651 (inactive)
GCCUUACUCUCUCAGUCCUTT against D930018N13	-1.82 (inactive)
GGCUGUAAUGAGGACUGAUTT against Deb1	-1.92 (inactive)
GCCUCUGAGUUGCAUGAGUTT against Ppp2r5b	2.37 (active)

Sequence	z-score
CGAUUUGGCCUUGAUGGGUTT against Wtip	-0.561 (inactive)
GCUACUCAUGCUAGAUGACTT against Gba	1.64 (inactive)
GGUUGGCCAUAUAAAGAGATT against Smarca3	0.771 (active)
GGAAAAGUCCUGUAAAAUUTT against Dmrta1	0.431 (inactive)
GUCAUCAAACUAGGUGCUGTT against Olfr584	5.09 (active)
CCCUGUCUCCCGCAUAGAATT against Itgb6	1.67 (active)
GGAGAUAAAGUCUUAUCACTT against 9130017N09Rik	0.803 (inactive)
GGAAUGUCCACAUUUUGUATT against Tigd5	0.00592 (inactive)
GGAGUUUGAGACACUCUGCTT against Apg4d	0.266 (inactive)
CCUCCACUUACUUUGGGUGTT against Cic	1.48 (active)
GGACCAGAAAAUUCACUUUTT against Gdap2	-1.39 (inactive)
GGAAGACCUGAUUGGAAAATT against Trpm1	0.553 (inactive)
GCUACUAUUGUGUUCUGAATT against Drd1a	-0.386 (inactive)
GGAACGAGACUCAUCUUCUTT against Cic	1.35 (active)
GGAGCCGAGUACAACAUCATT against Galgt1	0.763 (inactive)
CCCGGAACUUAACUCUGUATT against LOC381438	-0.264 (inactive)
GGGAUACUGGUGCUUAACUTT against Abhd1	0.661 (inactive)
GGGACACAAUUCUUUGAAATT against G630009D10Rik	0.375 (inactive)
GGAAGAAAACAUGGAAGAATT against Usp47	3.28 (active)
GCCAGUGCACUCCUCUUUUTT against Mmrp19	0.352 (inactive)
CCUCAAUUGCAUGUGACCUTT against Itgb1bp1	-0.642 (inactive)
GGAUCCUUCAGCAUUCUUATT against Egr2	-0.406 (inactive)
GGAACAGGAAUAACAUGACTT against V1re9	1.65 (inactive)
GGACUCUUUUCUACGUGGATT against Klhl1	3.47 (active)

Source: PubChem BioAssay AID1347423 (Functional Genomics Laboratory (NCATS/FGL), 2020)
